Experimental data taken from the supplement of paper PMC10720658.
± gives the standard deviation of the averaged measurements.

Test system: AEK1 (Tb927.3.2440)
Assay: percent reduction in TR-FRET probe signal relative to DMSO control; higher = stronger displacement of ATP-site probe (binding)
Conditions: 1 µM; incubation time 1 h

Going from N#CC[C@H](C1CCCC1)n1cc(-c2ncnc3[nH]ccc23)cn1 to N#Cc1c(NC(=O)c2cccc3ccccc23)sc2c1CCCC2 [JNK Inhibitor IX], the “percent reduction in TR-FRET probe signal” value falls from 22.6 ± 7.6% to -3.71 ± 5.5%.

Cc1ccc2nc(NCCN)c3ncc(C)n3c2c1 and NC(=O)c1cccc(-c2cc(Nc3ccc(OC(F)(F)F)cc3)ncn2)c1 are within error of each other in “percent reduction in TR-FRET probe signal” value: -7.43 ± 3.5% for the first, -4.38 ± 9.6% for the second.
